The supplement of paper PMC6555819

Assays:
Assay in all cases: PBM binding z-score (relative to random genomic background probes); higher = stronger binding; sequences stand for … in GC…GCGATTGACAGCGTAGAATGAAGG
[1] = tested on: PPARg:RXRa DBDmut IVT, anti-RXR (DBD mutation: RXRa K156A/R161A, NR concentration 270 nM, RXRa partner concentration 90 nM)
In short: (§1)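 Binding z-scores were set against random background probes. The data came from custom Agilent 4×180K protein-binding microarrays carrying double-stranded probes with 34-nt variable regions, incubated 1 h with ligand-free nuclear receptor dimers. Partner-specific antibodies detected binding, and scanned fluorescence was regression-normalized.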

[2] = tested on: PPARg:RXRa IVT, anti-PPARg (NR concentration 270 nM, RXRa partner concentration 90 nM)
In short: as §1

[3] = tested on: PPARg DBDmut:RXRa IVT, anti-PPARg (DBD mutation: PPARg1 K132A/R137A, NR concentration 270 nM, RXRa partner concentration 90 nM)
In short: as §1

[4] = tested on: PPARg DBDmut IVT, anti-PPARg (DBD mutation: PPARg1 K132A/R137A, NR concentration 270 nM)
In short: as §1

[5] = tested on: PPARg homodimer (NR concentration 180 nM)
In short: as §1

[6] = tested on: PXR:RXRa (NR concentration 270 nM, RXRa partner concentration 90 nM)
In short: as §1

[7] = tested on: PXR homodimer (NR concentration 270 nM)
In short: as §1

[8] = tested on: RARa:RXR (NR concentration 270 nM, RXRa partner concentration 90 nM)
In short: as §1

[9] = tested on: RARa homodimer (NR concentration 270 nM)
In short: as §1

[10] = tested on: RARb:RXRa (NR concentration 270 nM, RXRa partner concentration 90 nM)
In short: as §1

[11] = tested on: RARb homodimer (NR concentration 270 nM)
In short: as §1

[12] = tested on: RARg:RXRa (NR concentration 270 nM, RXRa partner concentration 90 nM)
In short: as §1

[13] = tested on: RARg homodimer (NR concentration 270 nM)
In short: as §1

[14] = tested on: RXRa DBDmut IVT, anti-RXR (DBD mutation: RXRa K156A/R161A, NR concentration 90 nM)
In short: as §1

[15] = tested on: RXRa homodimer (NR concentration 180 nM)
In short: as §1

[16] = tested on: THRa:RXRa (NR concentration 90 nM, RXRa partner concentration 90 nM)
In short: as §1

[17] = tested on: THRa homodimer (NR concentration 90 nM)
In short: as §1

[18] = tested on: VDR homodimer (NR concentration 270 nM)
In short: as §1

Row | Sequence | PBM binding z-score [1] | PBM binding z-score [2] | PBM binding z-score [3] | PBM binding z-score [4] | PBM binding z-score [5] | PBM binding z-score [6] | PBM binding z-score [7] | PBM binding z-score [8] | PBM binding z-score [9] | PBM binding z-score [10] | PBM binding z-score [11] | PBM binding z-score [12] | PBM binding z-score [13] | PBM binding z-score [14] | PBM binding z-score [15] | PBM binding z-score [16] | PBM binding z-score [17] | PBM binding z-score [18]
1 | CCTATTAGTTGACCATAAGGCCAACCGAAGCTCG | 0.55 | 0.487 | 0.478 | 0.312 | 1.95 | 0.947 | 1.1 | 0.845 | 1.87 | 1.34 | 1.68 | 0.941 | 0.942 | 0.893 | 0.779 | 2 | 1.89 | 1.06
2 | TCGAGTATGTTAGTCGGGGCATTCAGCCAACATA | 0.962 | 0.119 | -0.528 | -0.979 | -0.491 | -0.224 | -0.529 | -0.247 | -0.841 | 0.204 | -0.183 | -0.172 | -0.574 | 0.723 | -0.06 | 0.102 | -0.431 | 0.226
3 | GCTATTAGTTGAAAGGGCAACAGAATGATTCTCG | 0.52 | 1.11 | 0.63 | 0.276 | 1.36 | 0.774 | 0.784 | 1.47 | 1.15 | 2.09 | 1.87 | 1.36 | 1.47 | 0.874 | 1.24 | 0.672 | -0.526 | 0.397
4 | TCTTGTAGAGCAGCAGGTTAAGAAAGCTGGCCAA | 1.09 | 0.666 | -0.321 | -1.03 | -0.986 | -0.26 | -1.07 | -0.139 | -0.879 | -0.156 | -0.584 | -0.394 | -0.758 | -0.623 | -0.14 | -0.0931 | -1.03 | -1.08
5 | CGTCCATGGTCAGAGAGGTCAGTGAATGCCGAGT | 0.536 | 0.857 | -0.938 | -0.643 | 1.93 | 3.11 | 1.73 | 2.87 | 0.23 | 3.52 | 4.09 | 3.16 | 4 | 0.839 | 2.97 | 2.58 | 0.835 | 2.63
6 | CCTGCTAGGTCAATGGTCAGGTAAAGCAGCTCGC | 4.38 | 4.23 | 0.154 | -0.732 | 1.38 | 0.832 | -0.154 | 1.93 | -0.238 | 3.81 | 2.93 | 3.45 | 4.27 | 1.52 | 2.28 | 2.65 | 1.34 | 0.248
7 | TCTGCTAGGTCAACGATGGCCAGCTAATCTGCTA | 4.07 | 4.02 | 0.274 | -0.0746 | 0.165 | 0.871 | -1.29 | 1.9 | -0.648 | 3.94 | 2.85 | 3.75 | 4.72 | 0.868 | 2.35 | 2.6 | 0.486 | -0.708
8 | TCCAGTTGGTCACGGAGGTCACACACGACGGGTA | 2.14 | 3.9 | 0.387 | 0.563 | 2.63 | 4.5 | 1.2 | 4.33 | 0.942 | 4 | 4.6 | 4.87 | 4.79 | 1.11 | 4.8 | 3.84 | 2.09 | 2.65
9 | ATCGAAAGGTCGACGTGAGTATAGAGAAAGGGAA | -0.328 | 1.19 | 1.19 | 0.607 | 0.972 | 2.21 | 0.153 | 2.94 | -0.0772 | 3.82 | 2.07 | 3.93 | 3.91 | 1.34 | 3.94 | 1.79 | -0.87 | 0.464
10 | CCTAGCAGGCCAATCTGGGTCACGCAAGGCTTGA | 4.65 | 5.54 | 0.23 | -0.484 | 0.454 | 1.48 | -0.572 | 2.17 | -0.583 | 1.92 | 2.43 | 1.86 | 1.9 | -0.504 | 1.69 | 3.99 | 0.767 | -0.0889
11 | TACCCTAGGTCATGCGGGCCAGTATAGTGTCGGC | 1.96 | 3.63 | 0.136 | -0.0789 | 0.581 | 1.72 | 0.593 | 2.37 | 0.299 | 3.93 | 3.28 | 4.07 | 4.89 | 0.8 | 3.33 | 3.18 | 1.48 | 1.26
12 | TCTTGTAGATCAAGCAGGTTACGAAAGCCTGAGT | 1.76 | 1.04 | -0.0946 | 0.435 | 0.37 | 0.615 | -0.0528 | 0.951 | -0.22 | 0.516 | 0.377 | 0.206 | -0.118 | 0.652 | 0.618 | 0.537 | -0.421 | -0.206
13 | CCTAGTTAGTCAAGGTCACACACGCTATAGGTAC | 1.6 | 2.69 | 1.12 | 1.42 | 3.64 | 4.25 | 2.22 | 4.4 | 2.9 | 4.01 | 4.28 | 4.36 | 4.31 | 2.45 | 4.3 | 4.27 | 4.29 | 3.3
14 | CCTTACGCGTCACGAGGTTATAGCACGACGAGCG | 0.147 | 0.154 | 0.124 | 0.548 | 1.05 | 1.03 | 0.532 | 1.15 | 0.761 | 0.811 | 0.644 | 0.881 | 0.604 | 0.705 | 1.38 | 1.51 | 0.967 | 0.734
15 | ATATGTAGGTTAGATCCGGGTCATTCAGGCTATG | 6.3 | 6.32 | 1.34 | 0.983 | 1.65 | 3.1 | 1.25 | 3.08 | 1.01 | 2.03 | 2.63 | 3.21 | 1.63 | 0.691 | 2.65 | 3.63 | 2.08 | 1.71
